Assay [1] in a line: inhibitors of TNFa-induced NFkB p65 translocation, primary screen, imaging, HUVEC, MLSMR starter and 10KST1 sets (AID 438;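 active means inhibition above 20% together with a positive visual image hit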;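 further: compound added about 3h40 before a 20 min TNFalpha stimulation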;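 on inhibition: signal is the nuclear over cytoplasmic p65 intensity ratio per well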). To be noted: HUVEC TNFa-induced p65 nuclear translocation; cell count: measured here: nuclei count (cytotoxicity indicator), at 2.08 µM; inhibition: at 2 µM, stronger effect = higher value, 0% TNFa-plus-vehicle, 100% no-TNFa wells.
Assay [2] in a line: inhibitors of mutant huntingtin aggregation, primary screen, imaging, exon1htt(103Q)mCFP cells, high-content imaging (AID 483;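 active means visual image review flags a hit and inhibition of aggregation exceeds 20%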;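 further: compound exposure lasted 3 days before fixation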;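 on nuclei count: percent of the per-plate median nuclei count of sample wells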). To be noted: exon1htt(103Q)mCFP cell line, aggregate imaging, at 2 µM; inhibition of aggregation: stronger effect = higher value; nuclei count: measured here: cell count, toxicity.
Assay [3] is described as follows: inhibitors of E-selectin induction by TNFa, primary screen, imaging, HUVEC, immunofluorescence, MLSMR starter and 10KST1 sets (AID 487;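 active means visually confirmed hit in the image check and inhibition above 20%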;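 on inhibition: signal is fraction of cell area covered by stained E-selectin grains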;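 on nuclei count: 100% = median nuclei count of all wells on the same plate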). The following applies: HUVEC TNFalpha-induced E-selectin immunofluorescence imaging, at 2 µM; inhibition: stronger effect = higher value; nuclei count: measured here: cell number, toxicity.
Assay [4] concerns the target Voltage-gated potassium channel subunit beta-2 (Rattus norvegicus) (UniProt P62483). Briefly: KvBeta enzyme negative modulators, primary screen, biochemical, NADPH fluorescence (AID 622;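 active means fluorescence slope higher than the sample average by over 3 SD, cut at about -0.22 in these data, passing the limit was not always enough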;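 further: slope of raw intensity against log time taken from 70 to 1610 s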). To be noted: recombinant KvBeta, 4-cyanobenzaldehyde reduction, at 10 µM, stronger effect = higher value.
Assay [5] has the same target. Description: KvBeta positive modulators, primary screen, biochemical, NADPH fluorescence (AID 623;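 active means NADPH fluorescence slope more negative than the mean of all samples by about 3 SD, 99.7% confidence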;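 further: fluorescence intensity change per second fitted from 20 to 320 s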). To be noted: Recombinant KvBeta, NADPH fluorescence decrease slope, 10 min; at 10 µM; stronger effect = lower value.
Assay [6] addresses Alpha-2C adrenergic receptor (Homo sapiens) (UniProt P18825). Description: modulators of alpha2C/GIRK thallium flux, primary screen, cell-based, HEK293 alpha2C/GIRK1/2 (AID 624;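 active means fluorescence slope after compound addition differing from the mean of all screened samples at 99.7% confidence, in either direction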;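 further: slope of fluorescence ratio to pre-addition baseline per second over 15 to 24 s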). To be noted: thallium flux BTC fluorescence, at 10 µM, actives lie on both sides.
The nature of assay [7]: inhibitors of Sendai virus-induced IRF3 signaling, primary screen, TLR/RLR signaling modifier project, cell-based, Sendai virus stimulus, luciferase, 10K MLSCN set (AID 602276).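 Further: firefly luciferase from ISG56 promoter only with Renilla not read in this screen; 0% = Sendai virus plus DMSO and 100% = medium plus DMSO without virus.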 The following applies: HEK293 RL24 IRF3 luciferase reporter, at 10 µM, stronger effect = higher value.
Assay [8] is described as follows: inhibitors of poly I:C-induced TLR3 signaling, primary screen, cell-based, poly I:C stimulus, luciferase, 10K MLSCN set (AID 602277;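 active means inhibition of the reporter signal at or above 50%; inactive means inhibition below 50%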). The following applies: HEK293-TLR3 RL24 IRF3 luciferase reporter, at 10 µM, stronger effect = higher value.

Activity calls are given as the source filed them.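 How the source made its calls, unless noted: active means inhibition at or above 50% at 10 µM; inactive means inhibition below 50%.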

Sequence of Alpha-2C adrenergic receptor (Homo sapiens) (P18825 whole entry, looked up): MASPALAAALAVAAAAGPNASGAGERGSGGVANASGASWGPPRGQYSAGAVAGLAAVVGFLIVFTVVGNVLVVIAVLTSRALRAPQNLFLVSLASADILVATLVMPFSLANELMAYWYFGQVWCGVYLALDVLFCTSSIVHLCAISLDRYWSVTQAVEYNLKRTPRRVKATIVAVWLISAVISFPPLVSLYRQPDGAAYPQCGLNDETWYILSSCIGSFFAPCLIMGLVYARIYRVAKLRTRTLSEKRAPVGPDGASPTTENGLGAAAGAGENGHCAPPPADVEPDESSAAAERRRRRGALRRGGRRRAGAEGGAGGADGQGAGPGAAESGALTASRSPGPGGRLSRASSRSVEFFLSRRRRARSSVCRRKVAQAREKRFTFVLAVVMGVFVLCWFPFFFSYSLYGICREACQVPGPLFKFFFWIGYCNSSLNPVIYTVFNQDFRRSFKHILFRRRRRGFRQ
Sequence of Voltage-gated potassium channel subunit beta-2 (Rattus norvegicus) (P62483 whole entry, looked up): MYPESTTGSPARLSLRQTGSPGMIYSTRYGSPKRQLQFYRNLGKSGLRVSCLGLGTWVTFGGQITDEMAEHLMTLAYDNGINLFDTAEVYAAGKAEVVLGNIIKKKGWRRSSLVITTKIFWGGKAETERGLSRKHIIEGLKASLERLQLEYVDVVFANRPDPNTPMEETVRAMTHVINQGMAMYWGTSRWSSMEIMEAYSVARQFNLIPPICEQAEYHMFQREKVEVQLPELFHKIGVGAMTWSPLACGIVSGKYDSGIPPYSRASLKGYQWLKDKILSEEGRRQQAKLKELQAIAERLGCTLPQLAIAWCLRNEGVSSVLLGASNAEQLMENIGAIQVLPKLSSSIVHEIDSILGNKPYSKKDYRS

For `CCOc1ccc(-c2cc(C(=O)N3CCN(c4ccccn4)CC3)c3ccccc3n2)cc1`, the cell count in assay [1] is 619. The inhibition in assay [1] is 7.9% (inactive); in assay [3], -19.3% (inactive); in assay [7], 34% (inactive); in assay [8] it was -64.8% (inactive). Besides, the inhibition of aggregation in assay [2] was -11.8% (inactive). For the same compound, the nuclei count was determined as 86.4% in assay [2] and 111% in assay [3]. In addition, in assay [4], the fluorescence slope is -0.473 (inactive). Moreover, in assay [5], the NADPH fluorescence slope was -6.7e-06 (inactive). For the same compound, in assay [6], the slope is 0.00673 (inactive).
On to `O=C1c2ccccc2CN1CCNS(=O)(=O)c1ccc(Cl)cc1`, for which the cell count in assay [1] came to 414. For the same compound, the inhibition is -1% (inactive) in assay [1], -1.7% (inactive) in assay [3], 14.1% (inactive) in assay [7] and 25.9% (inactive) in assay [8]. Also, the inhibition of aggregation in assay [2] is -2.3% (inactive). In addition, the nuclei count in assay [2] turned out to be 101%; in assay [3], 97%. Also, in assay [4], the fluorescence slope was -0.389 (inactive). The NADPH fluorescence slope in assay [5] is -7.9e-06 (inactive). Besides, the slope in assay [6] is 0.00712 (inactive).
Regarding `COc1ccc(C(CC(=O)O)NC(=O)c2ccccc2)cc1OC` (centres undefined), the cell count in assay [1] turned out to be 317. The inhibition in assay [1] was -1.6% (inactive); in assay [3] it was -9% (inactive); in assay [7], 9.8% (inactive); in assay [8], 28.8% (inactive). Moreover, in assay [2], the inhibition of aggregation was -6.3% (inactive). Besides, the nuclei count in assay [2] was determined as 116%; in assay [3] it was 106%. Moreover, the fluorescence slope in assay [4] was -0.311 (inactive). The NADPH fluorescence slope in assay [5] is 1e-05 (inactive). Further, the slope in assay [6] was 0.00391 (inactive).
Take `NC(=O)COC(=O)CNC(=O)c1ccc(Cl)cc1`: in assay [1], the cell count was 450. Also, the inhibition in assay [1] is 11.7% (inactive); in assay [3], 20.5% (inactive); in assay [7], 18.5% (inactive); in assay [8], 17.3% (inactive). In addition, the inhibition of aggregation in assay [2] is 4.1% (inactive). For the same compound, the nuclei count in assay [2] worked out at 106%; in assay [3], 111%. Also, the fluorescence slope in assay [4] is -0.521 (inactive). Besides, the NADPH fluorescence slope in assay [5] was -1.3e-05 (inactive). In assay [6], the slope was 0.00666 (inactive).
For the compound `O=C(CN1CCN(Cc2ccccc2F)C1=O)NCc1cccnc1`, in assay [1], the cell count is 674. The inhibition in assay [1] is -9.2% (inactive); in assay [3], -69.2% (inactive); in assay [7], 7.76% (inactive); in assay [8], 7.56% (inactive). In assay [2], the inhibition of aggregation is 18.1% (inactive). Further, the nuclei count turned out to be 93.5% in assay [2] and 115% in assay [3]. Besides, the fluorescence slope in assay [4] is -0.502 (inactive). Also, the NADPH fluorescence slope in assay [5] was 2.9e-05 (inactive). Moreover, in assay [6], the slope was 0.00712 (inactive).
As to `CC(C)NC(=O)CSCc1ccccc1Cl`, the cell count in assay [1] was found to be 350. Besides, the inhibition in assay [1] was 12.5% (inactive); in assay [3], -0.7% (inactive); in assay [7], 9.82% (inactive); in assay [8] it was 0.78% (inactive). The inhibition of aggregation in assay [2] was 6.1% (inactive). Moreover, the values for the nuclei count in assay [2] and in assay [3] were 100% and 110%, respectively. Also, the fluorescence slope in assay [4] is -0.5 (inactive). The NADPH fluorescence slope in assay [5] was -1.3e-05 (inactive). Further, the slope in assay [6] is 0.00508 (inactive).
For the compound `O=C1C(Cl)=C(N2CCCCC2)C(=O)N1c1ccccc1Cl`, the cell count in assay [1] is 450. Also, the inhibition is 4.4% (inactive) in assay [1], -57.1% (inactive) in assay [3], 16.8% (inactive) in assay [7] and 24.8% (inactive) in assay [8]. For the same compound, the inhibition of aggregation in assay [2] was -0.8% (inactive). Besides, the nuclei count in assay [2] turned out to be 105%; in assay [3], 126%. Besides, the fluorescence slope in assay [4] was -0.465 (inactive). Further, in assay [5], the NADPH fluorescence slope is -0.000114 (inactive). Also, in assay [6], the slope was 0.00518 (inactive).
As to `Cc1ccc(CCNC(=O)CC2Oc3ccc(C)cc3NC2=O)cc1` (centres undefined), in assay [1], the cell count is 644. In addition, the inhibition was 5.5% (inactive) in assay [1], -33.5% (inactive) in assay [3], -18.4% (inactive) in assay [7] and 2.52% (inactive) in assay [8]. Moreover, the inhibition of aggregation in assay [2] was -11.9% (inactive). The nuclei count was determined as 105% in assay [2] and 124% in assay [3]. Besides, the fluorescence slope in assay [4] was -0.558 (inactive). Also, in assay [5], the NADPH fluorescence slope was 1.2e-05 (inactive). Moreover, the slope in assay [6] is 0.00676 (inactive).
On to `CC(Sc1nc(-c2ccccc2)cc(C(F)(F)F)n1)C(=O)N1CCC(C(N)=O)CC1` (centres undefined), for which, in assay [1], the cell count stood at 446. For the same compound, the inhibition in assay [1] was 7.2% (inactive); in assay [3] it was -45.8% (inactive); in assay [7], 17.5% (inactive); in assay [8] it was 24.5% (inactive). In addition, the inhibition of aggregation in assay [2] is 8.9% (inactive). The values for the nuclei count in assay [2] and in assay [3] were 97.1% and 126%, respectively. The fluorescence slope in assay [4] was -0.455 (inactive). The NADPH fluorescence slope in assay [5] is -8.9e-05 (inactive). The slope in assay [6] was 0.00612 (inactive).
Turning to `COc1ccc(NC(=O)C2CCCN(S(=O)(=O)c3cccc4cccnc34)C2)cc1OC` (centres undefined), the cell count in assay [1] was 551. In addition, the inhibition was -2.6% (inactive) in assay [1], -24.3% (inactive) in assay [3], 14.2% (inactive) in assay [7] and 24.7% (inactive) in assay [8]. The inhibition of aggregation in assay [2] was -0.5% (inactive). For the same compound, the values for the nuclei count in assay [2] and in assay [3] were 104% and 109%, respectively. Besides, the fluorescence slope in assay [4] was -0.559 (inactive). The NADPH fluorescence slope in assay [5] is 8e-06 (inactive). In addition, the slope in assay [6] was 0.007 (inactive).
Turning to `COC(=O)C1=C(C)NC(=O)C1(Nc1ccc(Cl)cn1)C(F)(F)F` (centres undefined), in assay [1], the cell count turned out to be 324. In addition, the inhibition was 1.8% (inactive) in assay [1], -63.7% (inactive) in assay [3], 13.8% (inactive) in assay [7] and 32.2% (inactive) in assay [8]. Moreover, the inhibition of aggregation in assay [2] is 3.9% (inactive). Besides, the nuclei count in assay [2] is 95.1%; in assay [3], 125%. The fluorescence slope in assay [4] is -0.317 (inactive). The NADPH fluorescence slope in assay [5] was -1.2e-05 (inactive). Further, in assay [6], the slope is 0.00613 (inactive).
With `COc1ccccc1NC(=O)CSC1CC(=O)N(c2ccc3c(c2)OCO3)C1=O` (centres undefined), the cell count in assay [1] was determined as 685. The inhibition is -3.4% (inactive) in assay [1], -109% (inactive) in assay [3], 17.9% (inactive) in assay [7] and 21.8% (inactive) in assay [8]. In addition, the inhibition of aggregation in assay [2] is -2.5% (inactive). In addition, the nuclei count was 95.7% in assay [2] and 122% in assay [3]. In addition, in assay [4], the fluorescence slope is -0.622 (inactive). The NADPH fluorescence slope in assay [5] was 2.7e-05 (inactive). The slope in assay [6] is 0.00433 (inactive).
In the case of `Cc1cc2cc(CN(CC3CCCO3)C(=O)c3cnccn3)c(=O)[nH]c2cc1C` (centres undefined), the cell count in assay [1] was 330. The inhibition in assay [1] was 5.3% (inactive); in assay [3], -22.4% (inactive); in assay [7], -3.76% (inactive); in assay [8] it was -3.05% (inactive). The inhibition of aggregation in assay [2] is -0.3% (inactive). Moreover, the values for the nuclei count in assay [2] and in assay [3] were 107% and 125%, respectively. In addition, the fluorescence slope in assay [4] was -0.592 (inactive). In addition, the NADPH fluorescence slope in assay [5] was -5.9e-05 (inactive). Besides, the slope in assay [6] was 0.00376 (inactive).
On to `Cn1nc(C(=O)NC2CCCCCC2)ccc1=O`, for which, in assay [1], the cell count came to 348. Besides, the inhibition is -4.6% (inactive) in assay [1], -2.2% (inactive) in assay [3], 9.51% (inactive) in assay [7] and 11.7% (inactive) in assay [8]. Besides, the inhibition of aggregation in assay [2] was 14% (inactive). Also, the figures for the nuclei count in assay [2] and in assay [3] were 105% and 121%, respectively. In assay [4], the fluorescence slope is -0.608 (inactive). Besides, in assay [5], the NADPH fluorescence slope was -2.1e-05 (inactive). Besides, the slope in assay [6] is 0.00579 (inactive).

The values above are taken from PubChem BioAssay.
